The values below come from PubChem BioAssay (NCI).

About 79,000 compounds went through this panel and 15% of them were active in at least one assay; those are over-represented in the sample as a whole. The source made the active and inactive calls. Cut-off read from the data, not from the text of the source: active = growth inhibition above about 70%; inactive = the rest.

The nature of one experiment: NCI Yeast Anticancer Drug Screen. Data for the bub3 strain (AID 167). The settings on record: S. cerevisiae bub3 mutant strain, at 5.0 µM (retest, dose inferred, filed as 0.5), active compounds read high. The gist of the method:
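Screening used yeast with an engineered genetic alteration affecting cell cycle control. Compound-exposed cultures were compared with vehicle cultures, and reduced growth was taken as inhibition.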
For the compound `CC(CC(C#CCN(C)C)N(C)C)CC(C)(C)C` (stereo not drawn), the growth inhibition is 7% (inactive).
As to `CCCCCCCCCCNC(=O)C[n+]1cccc(C(=O)NCc2ccccc2)c1`, the growth inhibition is 8% (inactive).
Take `Cc1ccc(N2C(N)=C(C#N)C(C#N)(C#N)C2c2ccccc2)cc1` (stereo not drawn): the growth inhibition is 25% (inactive).
The same measure, in the same setting: the value for `O=[N+]([O-])c1cccc(Cl)c1C(Nc1nncs1)Nc1nncs1` was -2% (inactive); that for `CCCC(C(=O)OCCNC1CCCCC1)c1ccccc1` (stereo not drawn) was -4% (inactive).
As for `BrCc1ccc([Si](c2ccccc2)(c2ccccc2)c2ccc(CBr)cc2)cc1`, the growth inhibition is -2% (inactive).
For `CCCCC(O)(c1ccccc1)C(O)(c1ccccc1)c1c(F)c(F)c(F)c(F)c1F` (stereo not drawn), the growth inhibition was -8% (inactive).
Still for that read-out and setting: as for `C/C=C\C=N\NC(N)=S`, the figure is 2% (inactive).
On the same count and under the same terms, the value for `NCCc1ccc2oc3cc(=O)c4ccccc4c-3nc2c1` was 0% (inactive); that for `CC(C)=CCc1ccc(O)cc1` was -10% (inactive); that for `CCCCCCCCCCCCCC/[N+]([O-])=C/c1ccc([N+](=O)[O-])o1` was 0% (inactive).
On the same count and under the same terms, as for `Fc1ccc(CSC(=S)Nc2ccc(Br)cc2)cc1`, the figure is -6% (inactive); as for `C/C(=N\NC(=S)N1CCN(C2CCCCC2)CC1)c1ccccn1`, -16% (inactive).
As for `Cc1ccccc1N=Nc1sc(N)nc1-c1ccccc1`, the growth inhibition is -7% (inactive).
Consider `CN(c1ccc(C(N)=O)cc1)c1c(O)c2ccccc2[nH]c1=O`, for which the growth inhibition is -4% (inactive).
Still for that read-out and setting: the value for `Fc1ccc(CSC(=S)Nc2cccc(C(F)(F)F)c2)cc1` was -2% (inactive).
Still for that read-out and setting: the value for `COc1ccccc1C(C)c1ccc2ccccc2c1C(=O)O` (stereo not drawn) was -6% (inactive).
For `CNC(=O)OCc1c(-c2ccccc2)c(-c2ccccc2)n(-c2ccc(OC)cc2)c1COC(=O)NC`, the growth inhibition is 17% (inactive).
Take `Cc1cc(SCC(=O)c2ccc(Cl)cc2)cc(C)[o+]1`: the growth inhibition is -2% (inactive).
The same measure, in the same setting: as for `Cn1cnc([N+](=O)[O-])c1Sc1nc2ccccc2s1`, the figure is 45% (inactive); as for `CCOC(=S)SSC(=S)NCCNC(=S)SSC(=S)OCC`, 4% (inactive).
On the same count and under the same terms, as for `Cc1nc(C)c(C(=O)NNC(=O)C[N+](C)(C)C)cc1C(=O)NNC(=O)C[N+](C)(C)C`, the figure is -20% (inactive); as for `CC/C(=C(\CC)c1ccc(O)c(CN(CC)CC)c1)c1ccc(OC)cc1`, 0% (inactive); as for `CC(C)N(C(=O)CC1(O)CCCCC1)C(C)C`, -1% (inactive).
Same read-out and setting: the value for `CCCCN(CCCC)CC(O)c1cc(-c2ccc(Cl)cc2)nc2cc(C)ccc12` (stereo not drawn) was 6% (inactive).
For the compound `C/C(=C\c1ccccc1Cl)c1ccccn1`, the growth inhibition is 33% (inactive).
The same measure, in the same setting: the value for `O=C(OC1C2CCC2C2CC21)c1cc([N+](=O)[O-])cc([N+](=O)[O-])c1` (stereo not drawn) was 6% (inactive); that for `O=c1[nH]c2c([N+](=O)[O-])cc(Cl)cc2nc1/C=C(\O)c1ccc(F)cc1` was 2% (inactive).
On to `CC(=O)N[C@H]1CC[C@H]2[C@@H]3CCC4=CC(=O)CC[C@]4(C)[C@H]3CC[C@]12C`, for which the growth inhibition was -1% (inactive).
On the same count and under the same terms, the value for `CC12OC(=O)C(C(N)=O)=C1C=C(c1ccccc1)CC2c1ccccc1` (stereo not drawn) was -4% (inactive); that for `Cn1c2nc(-[n+]3ccccc3)nc-2c([O-])n(C)c1=O` was -1% (inactive); that for `COc1cc(NCCCCCCCC2CCCCN2)c2ncccc2c1` (stereo not drawn) was 0% (inactive).
On to `Nc1ncnc(N2CCOCC2)c1N`, for which the growth inhibition was -3% (inactive).
Same read-out and setting: as for `CCCCCCCCCCCCNCC(=O)O`, the figure is 7% (inactive); as for `O=C(O)C1C2CC3CC(C2)CC1C3` (stereo not drawn), 16% (inactive).
Still for that read-out and setting: the value for `CC(=O)OC1CCC2(C)C(=CCC3C2CCC2(C)C3CC(C(N)=O)C2C(C)=O)C1` (stereo not drawn) was 9% (inactive); that for `CC1(C)CC(=N/O)/C(=N/O)C(=N\NC(N)=S)/C1` was -1% (inactive); that for `CCCCCCCCCCCCCCCCCC1=NCCN1` was 8% (inactive).
Same read-out and setting: as for `O=c1c2ccccc2c2ccccc2c(=O)n1-c1cc2c3ccccc3ccc2c2ccccc12`, the figure is -12% (inactive).

The same experiment, now with this note: S. cerevisiae bub3 mutant strain, at 50.0 µM (retest, dose inferred, filed as 5.0), active compounds read high.
As to `CC(CC(C#CCN(C)C)N(C)C)CC(C)(C)C` (stereo not drawn), the growth inhibition is 14% (inactive).
`CCCCCCCCCCNC(=O)C[n+]1cccc(C(=O)NCc2ccccc2)c1`: the growth inhibition is 99% (active).
On the same count and under the same terms, the value for `Cc1ccc(N2C(N)=C(C#N)C(C#N)(C#N)C2c2ccccc2)cc1` (stereo not drawn) was 50% (inactive).
As for `O=[N+]([O-])c1cccc(Cl)c1C(Nc1nncs1)Nc1nncs1`, the growth inhibition was 22% (inactive).
With `CCCC(C(=O)OCCNC1CCCCC1)c1ccccc1` (stereo not drawn), the growth inhibition is 69% (inactive).
Same read-out and setting: the value for `BrCc1ccc([Si](c2ccccc2)(c2ccccc2)c2ccc(CBr)cc2)cc1` was -15% (inactive).
As for `CCCCC(O)(c1ccccc1)C(O)(c1ccccc1)c1c(F)c(F)c(F)c(F)c1F` (stereo not drawn), the growth inhibition is 96% (active).
Still for that read-out and setting: the value for `C/C=C\C=N\NC(N)=S` was 7% (inactive); that for `NCCc1ccc2oc3cc(=O)c4ccccc4c-3nc2c1` was 30% (inactive); that for `CC(C)=CCc1ccc(O)cc1` was 99% (active).
Same read-out and setting: as for `CCCCCCCCCCCCCC/[N+]([O-])=C/c1ccc([N+](=O)[O-])o1`, the figure is 14% (inactive); as for `Fc1ccc(CSC(=S)Nc2ccc(Br)cc2)cc1`, 99% (active).
On the same count and under the same terms, the value for `C/C(=N\NC(=S)N1CCN(C2CCCCC2)CC1)c1ccccn1` was 51% (inactive); that for `Cc1ccccc1N=Nc1sc(N)nc1-c1ccccc1` was 98% (active); that for `CN(c1ccc(C(N)=O)cc1)c1c(O)c2ccccc2[nH]c1=O` was 46% (inactive).
Take `Fc1ccc(CSC(=S)Nc2cccc(C(F)(F)F)c2)cc1`: the growth inhibition was 100% (active).
Turning to `COc1ccccc1C(C)c1ccc2ccccc2c1C(=O)O` (stereo not drawn), the growth inhibition is 87% (active).
Same read-out and setting: the value for `CNC(=O)OCc1c(-c2ccccc2)c(-c2ccccc2)n(-c2ccc(OC)cc2)c1COC(=O)NC` was 99% (active); that for `Cc1cc(SCC(=O)c2ccc(Cl)cc2)cc(C)[o+]1` was 87% (active).
In the case of `Cn1cnc([N+](=O)[O-])c1Sc1nc2ccccc2s1`, the growth inhibition was 97% (active).
Still for that read-out and setting: the value for `CCOC(=S)SSC(=S)NCCNC(=S)SSC(=S)OCC` was 91% (active); that for `Cc1nc(C)c(C(=O)NNC(=O)C[N+](C)(C)C)cc1C(=O)NNC(=O)C[N+](C)(C)C` was 8% (inactive).
In the case of `CC/C(=C(\CC)c1ccc(O)c(CN(CC)CC)c1)c1ccc(OC)cc1`, the growth inhibition was 65% (inactive).
On the same count and under the same terms, the value for `CC(C)N(C(=O)CC1(O)CCCCC1)C(C)C` was 6% (inactive).
Still for that read-out and setting: as for `CCCCN(CCCC)CC(O)c1cc(-c2ccc(Cl)cc2)nc2cc(C)ccc12` (stereo not drawn), the figure is 97% (active); as for `C/C(=C\c1ccccc1Cl)c1ccccn1`, 98% (active).
Consider `O=C(OC1C2CCC2C2CC21)c1cc([N+](=O)[O-])cc([N+](=O)[O-])c1` (stereo not drawn), for which the growth inhibition was 98% (active).
Same read-out and setting: as for `O=c1[nH]c2c([N+](=O)[O-])cc(Cl)cc2nc1/C=C(\O)c1ccc(F)cc1`, the figure is 41% (inactive); as for `CC(=O)N[C@H]1CC[C@H]2[C@@H]3CCC4=CC(=O)CC[C@]4(C)[C@H]3CC[C@]12C`, 97% (active); as for `CC12OC(=O)C(C(N)=O)=C1C=C(c1ccccc1)CC2c1ccccc1` (stereo not drawn), 60% (inactive).
Same read-out and setting: as for `Cn1c2nc(-[n+]3ccccc3)nc-2c([O-])n(C)c1=O`, the figure is 0% (inactive).
Still for that read-out and setting: as for `COc1cc(NCCCCCCCC2CCCCN2)c2ncccc2c1` (stereo not drawn), the figure is 88% (active); as for `Nc1ncnc(N2CCOCC2)c1N`, -2% (inactive); as for `CCCCCCCCCCCCNCC(=O)O`, 67% (inactive).
`O=C(O)C1C2CC3CC(C2)CC1C3` (stereo not drawn): the growth inhibition was 86% (active).
On the same count and under the same terms, the value for `CC(=O)OC1CCC2(C)C(=CCC3C2CCC2(C)C3CC(C(N)=O)C2C(C)=O)C1` (stereo not drawn) was 97% (active); that for `CC1(C)CC(=N/O)/C(=N/O)C(=N\NC(N)=S)/C1` was 47% (inactive); that for `CCCCCCCCCCCCCCCCCC1=NCCN1` was 98% (active).
Take `O=c1c2ccccc2c2ccccc2c(=O)n1-c1cc2c3ccccc3ccc2c2ccccc12`: the growth inhibition is -5% (inactive).
